# PP5 inh: inhibitors of human protein phosphatase 5 (PP5); purified PP5c, OMFP substrate fluorescence; hit rate 0.18% among 320,000; inhibition, % at 6.7 µM; P53041;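 active means inhibition above the campaign's mean inhibition across all tested compounds plus 3 SD, cut at about 9.5% in these data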;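 further: 0% = DMSO only and 100% = 100 µM cantharidin control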
# Target sequence (P53041 whole entry, looked up): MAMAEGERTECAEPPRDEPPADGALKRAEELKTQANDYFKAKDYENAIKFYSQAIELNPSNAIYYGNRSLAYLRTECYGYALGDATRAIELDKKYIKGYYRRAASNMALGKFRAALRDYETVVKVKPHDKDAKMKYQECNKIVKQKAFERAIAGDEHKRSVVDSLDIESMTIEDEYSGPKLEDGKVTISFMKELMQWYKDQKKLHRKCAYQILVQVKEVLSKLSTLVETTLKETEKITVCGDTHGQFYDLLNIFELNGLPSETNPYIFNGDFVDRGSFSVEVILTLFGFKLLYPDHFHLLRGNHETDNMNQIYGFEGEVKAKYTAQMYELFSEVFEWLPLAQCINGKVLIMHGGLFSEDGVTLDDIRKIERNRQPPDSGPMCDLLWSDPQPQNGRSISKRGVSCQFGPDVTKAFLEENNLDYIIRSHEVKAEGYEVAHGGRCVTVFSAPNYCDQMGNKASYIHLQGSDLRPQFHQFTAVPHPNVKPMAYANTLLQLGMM
# IDE act: boosts human insulin-degrading enzyme activity in HEK cells | FAbeta-B cleavage, fluorescence polarization; 0% vehicle, 100% cell-free pure enzyme wells | activation, % at 5.96 µM | hit rate 0.073% among 340,000 | AID 493087;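 active means activation above the mean of all tested compounds plus 3 SD, set per screening campaign, cut at about 17% in these data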
# SKKanGAS inh: inhibitors of SKKanGAS S. pyogenes growth in kanamycin (SK-promoter or general growth effect); BacTiter-Glo, 6 h; inhibition, % at 7.5 µM; hit rate 1.3% among 300,000; AID 1662;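 active means mean replicate score, as percent of positive control median, at least 50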;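 further: strain carries kanamycin resistance gene driven by streptokinase promoter and grows in 40 µg/ml kanamycin; loss of luminescence reflects streptokinase promoter inhibition or plain growth inhibition; 0% = median of DMSO wells and 100% = positive control at its reference dose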
# Exocytosis inh: lytic granule exocytosis inhibition; TALL-104 LAMP-1 surface exposure, flow cytometry; cells stimulated with thapsigargin and PMA; inhibition, % at 10 µM; hit rate 0.66% among 360,000;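 active means inhibition above about 55%, limit read from the data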
# PP1 counter: PP1-alpha (human) inhibition in PP5 counter-screen; P62136; purified PP1alpha, OMFP fluorescence; inhibition, % at 6.7 µM; hit rate 0.9% among 320,000; AID 2235;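 active means inhibition above the mean inhibition of all tested compounds plus 3 SD, computed separately for each screening campaign, cut at about 15% in these data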
# IDE inh: inhibits human insulin-degrading enzyme in HEK cells. FAbetaB cleavage, fluorescence polarization. inhibition, % at 5.59 µM. hit rate 0.41% among 320,000;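 active means percent inhibition above the average of all tested compounds plus 3 SD, set per screening campaign, cut at about 16% in these data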;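 further: IDE supplied by intact live HEK cells; FP after avidin binding of uncleaved biotin substrate so inhibition keeps polarization high; 0% = DMSO wells and 100% = 60 µM reference IDE inhibitor Ii1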
# PP1 confirm: human PP1 phosphatase inhibition, confirmation | shares compounds with PP1 counter | inhibition, % at 6.7 µM | AID 2358 | hit rate 52% among 1,900 | purified PP1alpha, OMFP substrate fluorescence;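 active means mean PP1 inhibition above a set limit taken from the earlier primary screen, cut at about 15% in these data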
# PP5 inh counter: inhibits human PP5 phosphatase in PP1 counter-screen | hit rate 4% among 1,900 | purified PP5c, OMFP fluorescence | shares compounds with PP1 counter | inhibition, % at 6.7 µM | AID 2360;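 active means mean PP5 inhibition over triplicate wells above about 9.5% taken from the earlier PP1 screen, limit read from the data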
# * = called active by the depositor; x = no result given. Rows were chosen to be rich in hits. Some 2.8% of all compounds tested hit in one or more screens of this group.
SMILES,PP5 inh,IDE act,SKKanGAS inh,Exocytosis inh,PP1 counter,IDE inh,PP1 confirm,PP5 inh counter
CC(C)N1C(=O)CSC1c1ccc(Br)cc1 (stereo not given),-2,4,-10,2,87*,-2,-4,-4
COc1ccccc1C1CC(c2ccco2)=NN1S(C)(=O)=O (stereo not given),1,-3,2,-5,-3,-1,x,x
Cc1cc(C(=O)COC(=O)c2ccc[nH]c2=O)c(C)n1-c1ccc(Br)cc1,3,5,8,-1,18*,1,8,-6
O=C1/C(=C\c2ccco2)SC(=S)N1C1CCCCC1,2,x,0,x,-3,-1,x,x
COc1cc(/C=C2/NC(=O)N(CC(=O)Nc3ccc(C)cc3)C2=O)ccc1Oc1ccc([N+](=O)[O-])cn1,-1,3,-2,-4,19*,-2,23*,-2
CC(C)c1c(C(=O)N/N=C/c2ccc(OCc3ccc(F)cc3)cc2)nnn1-c1nonc1N,4,-3,1,-1,0,5,x,x
CCOC(=O)N1CCN(S(=O)(=O)c2ccc(C(=O)Nc3ccc4c(c3)C(=O)NC4=O)cc2)CC1,0,-4,-2,-13,2,2,x,x
CCCN=C(C)c1c(-c2ccccc2)[nH]n(-c2nc3ccccc3s2)c1=O,2,3,17,2,2,1,x,x
COc1cc(CN2C[C@@H](CO)O[C@@H](n3cnc4c(Nc5ccccc5)ncnc43)C2)cc(OC)c1OC,x,x,x,15,x,x,x,x
O=C(/C=C/c1ccc(Cl)cc1)c1ccc([N+](=O)[O-])o1,3,-6,-6,-2,-1,0,x,x
Cc1ccc(-c2cc(C(=O)N/N=C/c3ccco3)[nH]n2)cc1,-7,-2,9,-2,-56,0,-5,-5
Cn1c(N)c(C(=O)COC(=O)c2ccccc2C(=O)c2ccc(Cl)c([N+](=O)[O-])c2)c(=O)n(C)c1=O,x,4,x,4,x,4,x,x
Cc1cccc(OCCn2c(NC(=O)c3ccco3)nc3ccccc32)c1,3,3,62*,50,20*,-4,3,7
CCN(C(=O)c1cc2c(=O)[nH]c3ccc(C)cc3c2s1)c1ccc(F)cc1,0,0,-4,0,18*,-2,17*,-2
COC(=O)c1ccc(NC(=O)c2ccc3c(c2)NC(=O)C2CCCN32)cc1 (stereo not given),7,x,x,x,34*,12,27*,7
O=C(NCC1CCCO1)c1sc(=S)n2c1[nH]c(=O)c1ccc(C(=O)N3CCCCC3)cc12 (stereo not given),3,5,27,-5,5,9,x,x
CCNC(=S)N/N=C/c1cccs1,-2,-2,6,4,37*,-1,-3,-5
Cc1ccc2ccccc2c1C(O)c1ncc(-c2ccc(F)cc2)[nH]1 (stereo not given),x,x,x,0,x,x,x,x
CCCCCCCCCC[N+](C)(C)CC/C=C1/c2ccccc2Sc2ccc(Cl)cc21,8,11,95*,-6,41*,-13,11,6
CCNC(=O)CC1SC(=Nc2ccc(C)c([N+](=O)[O-])c2)N(C)C1=O (stereo not given),2,x,-13,6,-2,6,x,x
O=C(COC(=O)/C=C/c1ccc(F)cc1)Nc1nnc(-c2ccccc2)o1,4,-3,x,-3,18*,-3,28*,-8
O=C(CNC(=O)c1ccc(F)cc1)c1ccc(Cl)cc1,0,4,2,-5,-1,2,x,x
Cc1c(NC(=O)COC(=O)CSc2ccc([N+](=O)[O-])cc2)c(=O)n(-c2ccccc2)n1C,1,-1,x,2,8,1,x,x
O=C(O)C1C2CCC(O2)C1C(=O)Nc1cnn(Cc2ccccc2)c1 (stereo not given),41*,6,-9,0,24*,-4,7,18*
COc1ccc(C2=NN(C(=O)c3cccs3)C(c3ccccc3O)C2)cc1 (stereo not given),2,4,41,-8,27*,-1,19*,-5
SMILES,PP5 inh,IDE act,SKKanGAS inh,Exocytosis inh,PP1 counter,IDE inh,PP1 confirm,PP5 inh counter
Cc1ccc2c(c1)C(=O)C(=O)N2CCOc1ccccc1,-1,6,1,10,7,0,x,x
CC1Cc2ccccc2N1Cc1cc(=O)n2ccsc2n1 (stereo not given),-4,9,x,-3,22*,0,19*,-2
COc1ccc(CNC(=O)c2nn(-c3ccccc3)cc2OC)cc1,2,1,-4,-6,1,-6,x,x
O=C(N/N=C/c1ccncc1)c1cccc(N/N=C/c2ccncc2)c1,1,1,-4,1,-3,0,x,x
CCCCc1ccc(Nc2nc(CCC)cc(=O)[nH]2)cc1,8,-2,2,38,18*,-1,7,4
CC1CC(C)CN(C(=O)/C=C/c2ccc(S(=O)(=O)N3CCOCC3)cc2)C1 (stereo not given),4,5,x,4,-1,-2,x,x
C=CCOc1cccc(C2C(C(=O)c3ccc(C)o3)=C(O)C(=O)N2c2nccs2)c1 (stereo not given),-1,6,27,3,22*,-2,15*,-2
COc1ccccc1C(=O)Nc1ccc2oc(-c3ccc(F)cc3)nc2c1,-1,-2,20,1,19*,1,12,-7
Clc1ccc(-c2cc3ccccc3nc2N2CCOCC2)cc1,1,x,13,5,-3,-2,x,x
CCc1ccc(Nc2n[n+](-c3ccccc3)c(-c3c(Cl)cccc3Cl)s2)cc1,-4,4,88*,-5,31*,0,3,2
O=C1N/C(=C/c2ccc(N3CCCC3)cc2)C(=O)N1c1ccccc1,4,-7,-10,1,23*,12,11,-3
Cc1ccc2nc(N3C(=O)C(O)=C(C(=O)c4ccc(C)o4)C3c3cccc(O)c3)sc2c1 (stereo not given),2,-1,44,5,25*,1,27*,9.7*
CCc1ccc(NC(=O)Cn2ncc3c4ccccc4n(C)c3c2=O)cc1,-3,9,8,-3,24*,3,22*,-5
CCc1nnc(NC(=O)c2sc3nc4c(cc3c2N)CCCCCC4)s1,2,-2,35,-3,22*,0,29*,-5
COc1ccc(NCc2nnc(SCc3ccc(Cl)cc3)n2-c2ccccc2)cc1,5,4,28,52,6,1,x,x
COc1ccc(C2C(C(=O)c3ccco3)=C(O)C(=O)N2CCc2ccccc2)cc1OC (stereo not given),1,1,x,0,30*,-2,29*,-2

# Assay outcomes (PubChem BioAssay)
